High-throughput results as filed in PubChem BioAssay.
HCV inh: HCV inhibition. Huh7.5.1 HCVcc-Cre infection, luciferase reporter, 44 h. Potency, µM (series often up to 41.8 µM), usual class: inhibitors. hit rate 3.4% among 340,000. AID 651820
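Infectious HCVcc-Cre (~0.5 moi) was added to cells just after compound, with cells seeded 4 h earlier at 1,000 per well. Luciferase activity after 44 h culture reported infection; substrate was incubated 15 min at room temperature before reading.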
VACV mCherry inh: inhibitors of vaccinia virus infection (mCherry reporter signal) | Potency, µM (highest dose often 36.5 µM), usual class: inhibitors | hit rate 0.63% among 310,000 | Vaccinia virus mCherry reporter infection, fluorescence; calls by dose curve; tested in A549 cells; also: nearly all actives have a fitted effect of over 35% in size
HCMV inh: inhibitors of human cytomegalovirus; HFF cells, HCMV-luciferase reporter, 72 h; active compounds read low; activity change, negative = inhibition, % at 57.5 µM; hit rate 4.5% among 410,000; AID 1259415; in the data active = activity change below about -60%; inconclusive = no clear call, values can overlap the other calls; inactive = above about -39%
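Steps: HFFs plated, 16 h 37C; compounds added; HCMV-luciferase added to MOI 1 PFU/cell; 72 h 37C; OneGlo reagent, 5 min room temperature; luminescence read, normalized to controls.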
FBPA Giardia inh: Giardia lamblia aldolase inhibition; purified Giardia FBPA; AID 2451; hit rate 0.71% among 290,000; Potency, µM (highest dose often 59.6 µM), most hits filed as inhibitors; also: nearly all actives have a fitted effect of over 55% in size
Target sequence (A8B2U2 whole entry, looked up): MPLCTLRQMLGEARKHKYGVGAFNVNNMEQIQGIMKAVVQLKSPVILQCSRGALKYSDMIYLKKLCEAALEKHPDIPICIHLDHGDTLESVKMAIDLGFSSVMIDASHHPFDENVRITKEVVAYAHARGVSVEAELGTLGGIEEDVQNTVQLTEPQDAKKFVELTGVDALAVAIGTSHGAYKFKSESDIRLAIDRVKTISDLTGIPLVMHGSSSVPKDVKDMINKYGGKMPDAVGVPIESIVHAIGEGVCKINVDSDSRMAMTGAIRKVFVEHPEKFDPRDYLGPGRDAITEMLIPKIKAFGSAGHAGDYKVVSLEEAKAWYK
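40 nM FBPA preincubated 10 min at RT with compound (up to 57.5 uM final), then substrate plus GAPDH/TPI/NAD/arsenate coupling and diaphorase/resazurin added. Fluorescence read after 20 min at RT, 525/598 nm.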
Vaccinia Venus: vaccinia inhibition (Venus reporter); Vaccinia virus Venus reporter expression, fluorescence; hit rate 0.46% among 330,000; Potency, µM (top dose mostly 36.5 µM), usual class: inhibitors; calls by dose curve; tested in A549 cells; also: nearly all actives have a fitted effect of over 30% in size
FMDV antiviral: blocks foot and mouth disease virus; FMDV antiviral cell-based qHTS; hit rate 1.2% among 410,000; Potency, µM (doses to about 57.9 µM), actives largely listed as inhibitors; calls by dose curve; tested in HEK293T cells; also: read-out not given here; nearly all actives have a fitted effect of over 45% in size
Numbers stand for hits; ! = not confirmed by another sample; [ ] = another dose, or the depositor's remark. The list is not random: actives were taken first. Their share in the collection is about 7.5%. Unless noted, calls follow the shape of the dose curve; as a rule, active = well fitted curve in the direction sought with a large enough effect; inconclusive = small, poorly fitted or top-dose-only effect, or another doubt; inactive = no such curve, though single readings can be large; an effect the other way counts as inactive or inconclusive.

What do the screens show for `COC(=O)/C=C1\OCc2ccccc21`?
VACV mCherry inh: inactive; HCMV inh: inactive; Vaccinia Venus: inactive; FMDV antiviral: inactive

How did COc1ccccc1NC(=S)NCCSc1ccc(Cl)cc1 do in these assays?
HCV inh: inactive; VACV mCherry inh: inactive; HCMV inh: inactive; FBPA Giardia inh: inactive; Vaccinia Venus: inactive; FMDV antiviral: inactive

Results for O=C(CSc1nc2c([nH]c3ccccc32)c(=O)n1-c1ccccc1F)Nc1cccc(C(F)(F)F)c1 ?
VACV mCherry inh: inactive; HCMV inh: -62; Vaccinia Venus: inactive; FMDV antiviral: inconclusive

What do the screens show for `CCOc1ccc(-n2c(SCC(=O)Nc3ccc(F)cc3)nc3c([nH]c4ccccc43)c2=O)cc1`?
VACV mCherry inh: inactive; HCMV inh: inactive; Vaccinia Venus: inactive; FMDV antiviral: inactive

Results for CC(C)c1ccc(C2C3=C(CC(C)(C)CC3=O)NC3=C2C(=O)c2ccccc23)cc1 (stereo not given) ?
HCV inh: 11.2µM; VACV mCherry inh: inconclusive; HCMV inh: -71.8; FBPA Giardia inh: inactive; Vaccinia Venus: inconclusive; FMDV antiviral: inactive

What do the screens show for `CC(=O)NC1=C(NC2CCS(=O)(=O)C2)C(=O)c2ccccc2C1=O` (stereo not given)?
HCV inh: 7.08µM; VACV mCherry inh: inactive; HCMV inh: inactive; FBPA Giardia inh: inconclusive; Vaccinia Venus: inconclusive; FMDV antiviral: inactive

How did CCN(CC)CCN(C)c1ccc(/C=C/c2ccnc3ccccc23)cc1 do in these assays?
VACV mCherry inh: inactive; Vaccinia Venus: inactive

Results for O=C(Nc1ccc(-c2nc3ccccc3s2)cc1)c1cc(-n2cnnc2)ccc1Cl ?
HCV inh: 3.98µM; VACV mCherry inh: inconclusive; HCMV inh: -81.7; Vaccinia Venus: 7.94µM

What do the screens show for `Cc1cc(O)cc2c1C1CCC3(C)C(=O)CCC3C1C=C2` (stereo not given)?
HCV inh: inactive; VACV mCherry inh: 1.8µM; HCMV inh: -97; Vaccinia Venus: inconclusive; FMDV antiviral: inactive

Results for O=C(CNc1cccc2ccccc12)N/N=C/c1cccc(Oc2ccccc2)c1 ?
HCV inh: inactive; HCMV inh: -61; FBPA Giardia inh: inconclusive; FMDV antiviral: inactive

What do the screens show for `CC(=O)C1C(N2CC2)CC2C3CC=C4CC(O)CCC4(C)C3CCC21C` (stereo not given)?
HCV inh: 11µM; VACV mCherry inh: inactive; HCMV inh: -76; Vaccinia Venus: inconclusive; FMDV antiviral: inactive

What do the screens show for `COc1ccc(O)c(/C=N/NC(=O)CCC(=O)Nc2ccc(C)cc2)c1`?
HCV inh: inconclusive; HCMV inh: inactive; FBPA Giardia inh: inactive; FMDV antiviral: inactive

How did COc1ccc(Cn2c(SCc3ccc(C(=O)NC4CCCCC4)cc3)nc3cccnc32)cc1 do in these assays?
VACV mCherry inh: inconclusive; HCMV inh: inactive; Vaccinia Venus: inconclusive; FMDV antiviral: inconclusive

What do the screens show for `CCc1ccc(OCC2c3cc(OC)c(OC)cc3CCN2C(=O)Cc2ccc(OC)c(OC)c2)cc1` (stereo not given)?
VACV mCherry inh: 35.5µM; HCMV inh: inactive; Vaccinia Venus: inconclusive; FMDV antiviral: inactive

What do the screens show for `O=S(=O)(CC(CN1CCCCC1)N1CCCCC1)c1ccc2ccccc2c1` (stereo not given)?
HCV inh: inactive; VACV mCherry inh: inconclusive; HCMV inh: -73; FBPA Giardia inh: inactive; Vaccinia Venus: inconclusive; FMDV antiviral: inconclusive

What do the screens show for `CCS(=O)(=O)N1CCc2cc(C(=O)Nc3cc([N+](=O)[O-])ccc3C)ccc21`?
VACV mCherry inh: inactive; HCMV inh: inactive; Vaccinia Venus: inactive; FMDV antiviral: inconclusive

How did NC(=O)c1ccccc1NC(=O)CCn1c(=S)oc2ccccc21 do in these assays?
HCV inh: inactive; VACV mCherry inh: inactive; HCMV inh: inactive; FBPA Giardia inh: inactive; Vaccinia Venus: inactive; FMDV antiviral: inactive

How did CN(C(=O)c1cccc(Nc2ccc(-c3ccc4c(c3)OCCO4)nn2)c1)C1CCCCC1 do in these assays?
HCV inh: inconclusive; HCMV inh: -93; FBPA Giardia inh: inactive; Vaccinia Venus: inconclusive; FMDV antiviral: inactive

Results for Cc1ccc(CNC(=O)Cn2c(=O)ccc3cc(S(=O)(=O)N4CCC(C)CC4)ccc32)cc1 ?
VACV mCherry inh: inactive; HCMV inh: inactive; Vaccinia Venus: inactive; FMDV antiviral: inactive

How did O=C(Nc1c(-c2ccccc2)nc2ccccn12)c1ccccc1F do in these assays?
HCV inh: inactive; VACV mCherry inh: inactive; HCMV inh: -63.8!; FBPA Giardia inh: inactive; Vaccinia Venus: inactive; FMDV antiviral: inactive

Results for Cc1ccc(C)c(C(=O)N(Cc2nc(-c3ccc(Cl)cc3)no2)C(C)C)c1 ?
HCV inh: 10µM; VACV mCherry inh: inactive; HCMV inh: inactive; FBPA Giardia inh: inactive; Vaccinia Venus: inconclusive; FMDV antiviral: inconclusive

How did Clc1nc(-c2cccnc2)nc2scc(-c3ccccc3)c12 do in these assays?
HCV inh: inconclusive; HCMV inh: inconclusive; FBPA Giardia inh: inactive; FMDV antiviral: inactive

How did COc1ccc(C2C(C(=O)Nc3ccccc3OC)=C(C)Nc3c(C(=O)Nc4ccccc4)cnn32)c(OC)c1 (stereo not given) do in these assays?
VACV mCherry inh: inactive; HCMV inh: inactive; Vaccinia Venus: inactive; FMDV antiviral: inactive

Results for COc1cc(/C=C2\SC(=S)N(CCC(=O)NCCc3ccccc3)C2=O)cc(OC)c1OC ?
HCV inh: inactive; VACV mCherry inh: inactive; HCMV inh: inactive; FBPA Giardia inh: inactive; Vaccinia Venus: inactive; FMDV antiviral: inactive

Results for COc1ccc(CNc2nc(-c3ccc(OC)c(OC)c3)cc(C(F)(F)F)n2)cc1 ?
VACV mCherry inh: inactive; HCMV inh: inactive; Vaccinia Venus: inactive; FMDV antiviral: inactive

Results for O=C(NC1CCN(Cc2ccccc2)CC1)C1CCN(S(=O)(=O)c2cccc3nsnc23)CC1 ?
HCV inh: inactive; VACV mCherry inh: inactive; HCMV inh: -62; FBPA Giardia inh: inactive; Vaccinia Venus: inactive; FMDV antiviral: inconclusive

Results for CSc1ccc(C(=O)NCC(c2ccco2)N(C)C)cc1[N+](=O)[O-] (stereo not given) ?
HCV inh: inactive; VACV mCherry inh: inactive; HCMV inh: inactive; FBPA Giardia inh: inactive; Vaccinia Venus: inactive; FMDV antiviral: inactive

Results for CCN(CC)S(=O)(=O)c1ccc(N/N=C(\C)c2ccc(OC)cc2O)nc1 ?
HCV inh: inconclusive; HCMV inh: -61.8; FBPA Giardia inh: inactive; FMDV antiviral: inactive

How did CC1(C)S[C@@H]2[C@H](NC(=O)[C@H](N)c3ccccc3)C(=O)N2[C@H]1C(=O)O do in these assays?
HCV inh: inactive[8.37 µM]; VACV mCherry inh: inactive; HCMV inh: -60!; FBPA Giardia inh: inconclusive; Vaccinia Venus: inactive; FMDV antiviral: inactive

What do the screens show for `COc1ccccc1N1C(=O)C2C(C(=O)c3ccccc3)=NN(c3ccccc3OC)C2C1=O` (stereo not given)?
HCV inh: inactive; VACV mCherry inh: inactive; HCMV inh: inactive; FBPA Giardia inh: inactive; Vaccinia Venus: inactive; FMDV antiviral: inactive
